An excerpt weighted towards active compounds, which were near 2.2% of everything screened.
ERG-DNA inh – ERG Ets/DNA interaction inhibition; P11308; fluorescence polarization, His-ERG Ets domain / labelled DNA; Potency, µM (top dose mostly 76.9 µM), inactives show at the top dose FP activity, negative = inhibition, most hits filed as inhibitors; 370,000 compounds, 0.028% hits; AID 624246; active = well fitted inhibition curve with a large enough effect in the polarisation, with a control signal flat; inconclusive = small, poorly fitted or top-dose-only effect, or effect the other way, or a change in a side signal; inactive = no such curve, though single readings can be large or run the other way; the % refers to the polarisation;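 also: polarization taken with two DNA probes labelled with fluorescein and Texas red; % of control where 0% means no effect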
Target sequence (P11308 whole entry, looked up, the tested form may be a part): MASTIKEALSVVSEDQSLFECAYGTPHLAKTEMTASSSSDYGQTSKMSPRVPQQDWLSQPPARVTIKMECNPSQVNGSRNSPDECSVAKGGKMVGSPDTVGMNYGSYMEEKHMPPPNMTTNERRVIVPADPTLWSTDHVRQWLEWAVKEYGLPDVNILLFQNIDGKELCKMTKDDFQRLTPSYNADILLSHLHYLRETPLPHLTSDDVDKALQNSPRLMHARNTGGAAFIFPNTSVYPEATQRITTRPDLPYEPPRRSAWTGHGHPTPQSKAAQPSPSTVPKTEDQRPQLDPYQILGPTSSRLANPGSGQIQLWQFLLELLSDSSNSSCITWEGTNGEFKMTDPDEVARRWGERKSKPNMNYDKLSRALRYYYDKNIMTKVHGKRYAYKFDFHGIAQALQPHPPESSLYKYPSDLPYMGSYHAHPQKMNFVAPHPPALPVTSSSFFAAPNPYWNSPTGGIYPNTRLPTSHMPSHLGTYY
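His-tagged ERG Ets domain (1 uM in the protein solution; 300mM KCl, 50mM Tris-HCl, 1mM EDTA, 1mM DTT, pH 7.5) received compound, then a probe mix of 5 nM fluorescein-DNA and 100nM Texas-615-DNA. Fluorescence polarization was read for both dyes.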
FUS yeast rescue – rescues growth of FUS-expressing yeast; S. cerevisiae FUS-expressing, growth rescue, OD600, 24 h; Potency, µM (top dose mostly 76.6 µM), most hits filed as activators; 390,000 compounds, 0.24% hits;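 also: plate controls were DMSO vehicle for no effect and reference control for full effect; nearly all actives have a fitted effect of over 55% in size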
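S. cerevisiae expressing FUS from galactose induction served as the toxicity model. Growth after 24hr at 30C, read as absorbance at 600 nm, indicates suppression of toxicity; compounds dosed at several concentrations.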
Abeta rescue – compounds reversing amyloid beta toxicity in yeast; yeast expressing A-beta42, growth rescue, OD600, 48 h; response scale: 0% DMSO, 100% iron-clioquinol control; Potency, µM (top dose mostly 46.1 µM), usual class: activators; 410,000 compounds, 0.063% hits; also: nearly all actives have a fitted effect of over 55% in size
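Yeast growth medium received pinned compounds, then yeast cells expressing toxic A-beta were added; plates incubated at 30 C for 48 hr. Growth read as absorbance at 600 nm, normalized to DMSO and equimolar FeCl3 plus clioquinol controls.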
aSyn yeast inh – inhibitors of alpha-synuclein toxicity in yeast. Yeast expressing alpha-synuclein, growth rescue, BacTiter-Glo, 24 h. Potency, µM (series often up to 46.1 µM), for the others: at the highest dose growth rescue (activation), usual class: activators. 370,000 compounds, 0.14% hits. AID 652106; also: % of control where 0% means no effect; nearly all actives have a fitted effect of over 65% in size
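Rescue of yeast growth: cells expressing toxic alpha-synuclein, induced in galactose at OD600 0.02, incubated with compound 24 h at 30 C. ATP luminescence quantified growth; inhibitors of toxicity appear as activators.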
Mito fusion act – inhibitors of mitochondrial division or activators of mitochondrial fusion; AID 485298; 320,000 compounds, 0.23% hits; S. cerevisiae fusion-defective mutant growth rescue, CellTiterGlo 48 h; Potency, µM (top dose mostly 46.1 µM), for the others: at the top dose growth rescue (activation), most hits filed as activators; also: % of control where 0% means no effect; nearly all actives have a fitted effect of over 45% in size
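Compounds are tested for their ability to restore growth of mitochondrial fusion-defective yeast strains at non-permissive 37C in YPEG medium over 48 hours. Viability is quantified by luciferase luminescence.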
TDP-43 yeast inh – TDP-43 toxicity inhibition in yeast; TDP-43 expressing yeast growth rescue, BacTiter-Glo, 24 h; Potency, µM (series often up to 46.1 µM), without a hit: top-dose growth rescue (activation), most hits filed as activators; 410,000 compounds, 1.8% hits; also: % of control where 0% means no effect; nearly all actives have a fitted effect of over 50% in size
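Galactose-induced TDP-43 yeast, OD600=0.02, compound pinned; 24 hr, 30 deg C; BacTiter-Glo luminescence for growth. Inhibitors of TDP-43 toxicity read as activators.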
The depositor's hits bear a star; i = inactive; ? = inconclusive; nt = no result shown. Unless noted, calls follow the shape of the dose curve; as a rule, active = well fitted curve in the direction sought with a large enough effect; inconclusive = small, poorly fitted or top-dose-only effect, or another doubt; inactive = no such curve, though single readings can be large; an effect the other way counts as inactive or inconclusive. Potency is read from the fitted curve at half-maximal effect.

SMILES	ERG-DNA inh	FUS yeast rescue	Abeta rescue	aSyn yeast inh	Mito fusion act	TDP-43 yeast inh
CCn1nc(C(=O)Nc2ccccc2C)c(Cl)c1Cl	-7.8%	i	i	-7.7%	-2.9%	29.0%
Cc1cccc(OCc2nc(C#N)c(NCc3ccc4c(c3)OCO4)o2)c1	0.9%	i	i	26.5%	7.08µM*	?
N=c1c2c(ccn1CCCc1ccccc1)Oc1ccc3ccccc3c1C2c1ccccc1 (configuration not stated)	nt	i	nt	nt	nt	nt
CCCCCC(=O)NNC(=O)Cc1ccc([N+](=O)[O-])cc1	-3.9%	i	i	1.6%	-6.9%	9.8%
COc1ccc(C2CC2/C(C)=N/OC(=O)C2CC2)cc1 (configuration not stated)	7.5%	i	i	-19.7%	28.7%	14.1µM*
CCCN(CC(=O)Nc1ccc(F)c(F)c1F)C(=O)C1CC(=O)N(Cc2ccccc2)C1 (configuration not stated)	35.5µM*	i	i	1.4%	-5.5%	1.9%
Cc1nc(N2CCN(C(=O)c3ccco3)CC2)c(C#N)c2c1CCCC2	1.1%	i	i	7.3%	?	?
O=C1C(=Cc2ccco2)C(=O)c2ccccc21	nt	nt	i	13.1%	-0.5%	22.4µM*
CC(=O)CC[C@@H]1CC[C@]2(CCCN(C(=O)C3CCCCC3)C2)O1	nt	i	nt	nt	nt	nt
Cc1cccc(OCCNc2ccc([N+](=O)[O-])cn2)c1	1.5%	i	i	2.0%	5.1%	12.6µM*
COc1cccc(C2c3[nH]c4ccccc4c3C[C@H]3C(=O)N(c4ccccc4C(=O)N4CCC(C(=O)O)CC4)C(=O)N23)c1 (some centres not stated)	-0.6%	28.2µM*	i	3.0%	-3.2%	15.8%
O=C(NCCc1csc(-c2ccc(C(F)(F)F)cc2)n1)c1cccs1	19.7%	?	i	-13.8%	29.5%	22.4µM*
COc1ccc(Nc2cc(C)c3cc(NC(=O)Cc4ccc(Cl)cc4)ccc3n2)cc1	0.7%	i	i	nt	nt	?
COC(=O)c1ccc2nc(-c3ccc(OC)c(OC)c3)c(Cc3cccc(F)c3)n2c1	nt	i	i	23.9%	nt	35.5µM*
COC(=O)C1CN(Cc2cn(Cc3ccc(C)cc3)nn2)CCS(=O)(=O)N1Cc1ccccc1 (configuration not stated)	nt	i	nt	nt	nt	nt
CCC(=O)N1CCc2cc(CNC(=O)Nc3ccc(OC)cc3OC)ccc21	2.8%	i	i	nt	nt	3.1%
COc1cccc(C(C)(O)c2nc(-c3cccc(C(C)C)c3)cs2)c1 (configuration not stated)	nt	?	i	-17.7%	nt	17.8µM*
Cc1ccc2c(CC(=O)NNC(=O)c3ccccc3O)coc2c1	-0.1%	35.5µM*	i	-3.7%	0.4%	0.0%
Nc1ccc(-c2ncc(-c3ccccc3)o2)cc1	4.5%	i	i	-8.5%	-15.4%	8.4%
CCOC(=O)c1ccc(NC(=S)N2CCSC2c2ccc(Br)cc2)cc1 (configuration not stated)	-0.7%	i	?	-10.8%	22.4µM*	9.3%
Cc1ccc(CSc2ncnc3c2cnn3Cc2ccccc2)cc1C	7.6%	i	i	-0.6%	6.7%	1µM*
CC(=O)NCCNc1nc2cc(-c3ccccc3CO)sc2c(=O)n1C	nt	i	i	?	nt	35.5µM*
CCOCCOC(=O)C(C)Oc1ccc(Oc2ncc(Cl)cc2Cl)cc1 (configuration not stated)	-0.8%	nt	i	-9.9%	-2.2%	-3.0%
CC(C)(C)NC(=O)C(C1CC1)n1c(=O)c(-c2cc3ccccc3[nH]2)nc2ccccc21 (configuration not stated)	nt	i	i	3.9%	nt	26.2%
N#Cc1c(-c2cccc([N+](=O)[O-])c2)nc2n(c1=O)CCS2	1.3%	i	?	1.8%	-11.5%	11.2µM*
O=S(=O)(NCc1ccco1)c1cnc(Cl)c(Br)c1	26.2%	nt	i	?	9.2%	14.1µM*

Screens deposited in PubChem BioAssay by National Center for Advancing Translational Sciences (NCATS).
